Test results reported in ChEMBL document CHEMBL3988442, “University of Dundee, Small-Polar-MMV Screening Library” (2021).
Among all 48,000 compounds or so, about 13,000 (27%) showed an effect of 50% or more. This is one part of the list.

System: Wolbachia pipientis
Test: Anti-Wolbachia Cell-Based Screen
Type: functional
Set-up: scale not given: in the data most compounds retested in dose-response had high values
Conditions: 5 µM

SMILES | Percent Effect
CN(CCNS(C)(=O)=O)C(=O)c1ccc(Cl)c(Cl)c1 | 2.263%
CN(C)c1cc(C(=O)NC2(c3cccc(F)c3)CCOCC2)ccn1 | -10.5%
COCCn1c2c(ccc1=O)CCN(C(=O)Cc1ccsc1)CC2 | 97.29%
CC1COCCN1Cc1nc(C(C)(C)C)no1 (stereo not drawn) | 110.8%
O=C1OC2(CCN(CC3CCCO3)CC2)CN1CCc1ccccc1 (stereo not drawn) | 4.853%
CN(CCCc1cnn(C)c1)Cc1cc2n(n1)CCNC2 | 121.7%
CC(C)(C(=O)NCc1ccc(C#N)cc1)n1cc(Br)cn1 | 9.719%
Cc1cc(C)c2c(OCC(=O)NC(C)C)nn(C)c2n1 | -14.3%
CS(=O)(=O)N1CCN2C(=O)N(C3CCOCC3)C[C@H]2C1 | -10.83%
CCOCCOC(C)C(=O)Nc1nccn1Cc1ccccc1 (stereo not drawn) | -11.15%
CCOC(=O)CCCN1CCCC(C(=O)Nc2ccc(Cl)cn2)C1 (stereo not drawn) | -9.707%
COc1cccc(CN(C)Cc2nc3c(cnn3C)c(=O)[nH]2)c1OC | 14.32%
COCCc1noc(-c2ccc(N[C@H]3CCCCNC3=O)nc2)n1 | -20.61%
CCc1nc2n(n1)CCCC2Nc1nc(C2CC2)ns1 (stereo not drawn) | 8.759%
CCN(CC)S(=O)(=O)N1CCC(c2nccn2Cc2ccccn2)CC1 | 1.2%
Cc1noc(C2CCN(C(=O)c3ccc(NC4CC4)nc3)CC2)n1 | -4.487%
CNC(=O)C1CN(c2ccnc(C)n2)CCN(C2CCOCC2)C1 (stereo not drawn) | 102.7%
COc1cc(C)nc(N2CCN(C(C)c3nc(C4CC4)no3)CC2)n1 (stereo not drawn) | 4.237%
COC[C@@]12CCO[C@@H]1CCN(Cc1ccccc1OC)C2.O=C(O)C(F)(F)F | -18.26%
O=C(CCc1cccc(Cl)c1)NS(=O)(=O)Cc1ccon1 | -7.174%
COCC1CN(S(=O)(=O)c2cccc(F)c2)Cc2nccn2C1 (stereo not drawn) | 114.5%
Cn1ccnc1CN1CCCC(Cc2ccnc3ccncc23)CC1.O=CO (stereo not drawn) | 122.1%
CC(C)Nc1nc2c(cc1C(=O)NCC1CC1)CCNCC2.O=C(O)C(F)(F)F.O=C(O)C(F)(F)F | -11.9%
CC(C)Cc1cc(C(=O)NCC(O)c2ccc(F)cc2)n(C)n1 (stereo not drawn) | 0.3453%
CCn1nc(C(C)C)cc1C(=O)NCCCOC | -18.28%
CNS(=O)(=O)CCCN1CCN(C(C#N)c2ccccc2)CC1 (stereo not drawn) | 112.4%

SMILES | Percent Effect
O=C(NCc1ccc(N2CCSCC2)cc1)NCc1cc[nH]n1 | -6.382%
COCC1COCCC12CCN(S(=O)(=O)c1ccc(C)cc1)CC2 (stereo not drawn) | 101.4%
OC(CN(Cc1ccccc1)Cc1ccon1)c1ccco1 (stereo not drawn) | 27.39%
c1cn(Cc2nnc(C3CCN(C4CCCCC4)CC3)n2C2CC2)cn1 | 13.15%
CN1CCN(Cc2ccncc2)C(=O)C12CCN(Cc1ccsc1)CC2.O=C(O)C(F)(F)F.O=C(O)C(F)(F)F.O=C(O)C(F)(F)F | 58.8%
O=C(Nc1cc(-c2ccncc2)no1)C1CC1 | -3.278%
CCn1ncc(C(=O)N2CCN(CC3CCCO3)CC2)c1C (stereo not drawn) | -12.64%
CCn1c(CC2CCN(C(=O)C3COCCO3)CC2)nn(C)c1=O (stereo not drawn) | -4.106%
Cc1ccc2c(n1)N(C)CCN(C(=O)NC(C)C)C2.O=C(O)C(F)(F)F | -4.064%
Cc1ccc(CNCc2c(C)nn(C)c2N(C)C)cn1 | -12.73%
CN(Cc1ccco1)c1ccc(-c2nccn2C)nn1 | -4.631%
O=S(=O)(NCCN1CC=CC1)c1ccc(Cl)cc1 | -10.33%
CCC(C)(NCC(=O)Nc1ccccc1)c1nc(C)cs1 (stereo not drawn) | -1.246%
CCOc1ncnc2c1CCN(C(=O)CN(C)C)CC2.O=C(O)C(F)(F)F | -0.06996%
CC(C)c1nnc2n1CCN(CCCS(=O)(=O)c1ccccc1)C2 | -6.679%
CCOCC1COCCC12CCN(C(=O)CC1=CCCCC1)CC2 (stereo not drawn) | -10.97%
O=C([C@@H]1CC[C@@H]2[C@@H](CCN2c2ncccn2)O1)N1CCCO1 | 3.223%
Cc1cnn(C2CCN(Cc3ccccc3)C2)c1N (stereo not drawn) | -3.11%
CCOc1cccc(C(=O)NCCC(=O)NCc2ccncc2)c1 | 103.5%
CN(C)CCCN(Cc1cnn(C)c1)Cc1ccco1.O=C(O)CC(O)(CC(=O)O)C(=O)O | 115.2%
Cc1nc(C(C)C)sc1C(=O)N(C)Cc1nc(-c2ccccn2)no1 | -7.076%
COc1cccc2c1OCC(C(=O)N1CCN(C3CCSCC3)CC1)C2 (stereo not drawn) | -19.41%
Cl.Cl.O[C@@H]1C[C@@](CNCC2CCCC2)(COc2cccnc2)C[C@@H]1O | -14.64%
CC(=O)NCc1nnc2n1CCN(c1ncnc3c(C)csc13)CC2 | -2.169%
Cc1ccc2nc(CNCCCOc3ccccc3)cc(O)c2c1 [UCSF924] | -20.67%
Cc1cc(C2CN(CC(=O)NCc3ccco3)CCO2)ccc1F (stereo not drawn) | -9.058%

SMILES | Percent Effect
Cl.NCc1ccc(OC(F)F)cc1OC(F)F | -11.87%
CCOc1cc(F)ccc1NS(=O)(=O)c1cc(C)c(C(=O)O)s1 | 9.69%
Cc1ccc(O[C@@H]2C[C@H]3CN(Cc4nccn4C)CCN3C2)cc1.O=C(O)C(F)(F)F.O=C(O)C(F)(F)F | -3.373%
O=C1NCC(c2ccc(Cl)cc2)Cc2[nH]c(CCN3CCOCC3)nc21 (stereo not drawn) | 104.7%
CN1CCC2(Cc3ccccc3CN(C(=O)CCN)C2)C1 (stereo not drawn) | 104.1%
O=C(Cc1ccccn1)NCC1OCCc2cn(CC3CC3)nc21.O=C(O)C(F)(F)F (stereo not drawn) | -22.67%
O=C(C1CC1)N1C[C@@H](F)[C@@H](OCc2nc3ccccc3[nH]2)C1 | -5.445%
Cc1cc(N(Cc2ccccc2F)C2CC2)n2nc(C(F)(F)F)nc2n1 | 37.88%
CCc1nccn1CCCn1ccnc1-c1[nH]cnc1C | 10.91%
CN(C)CC(=O)NC1CC(C)(C)Cc2nc(C(C)(C)C)ncc21 (stereo not drawn) | 106.4%
N#Cc1ccccc1CN1C[C@@H]2CC[C@H](C1)N(CC1CCC1)C2=O | -9.781%
CN1CCC(C(=O)N2CCCN(c3cccnn3)CC2)C1 (stereo not drawn) | -4.749%
O=S(=O)(CCCn1cncn1)Cc1cccc(F)c1 | 2.155%
Cc1noc([C@H]2COC[C@H]3CN(C(=O)Cc4ccc(F)cc4)C[C@H]32)n1 | -6.311%
CCCNC(=O)CCC(=O)N1CCC(c2n[nH]c(C3CC3)n2)CC1 | -17.72%
Oc1ccccc1CN1CCCCCC1c1cccs1 (stereo not drawn) | 93%
CN(Cc1cccs1)C(=O)c1ccc(N2CCOCC2)c(F)c1 | -5.296%
COc1c(C(=O)NC(C)CC(=O)c2cccs2)c(C)nn1C (stereo not drawn) | 88.78%
CC(C)Cc1noc(CN2CCN(c3nccs3)CC2)n1 | -10.34%
CN(C)C(=O)N1Cc2ccccc2C2(CCNCC2)C1.Cl | -11%
Cc1ccc(-c2ccnc(N3CCC4(CCO4)CC3)n2)c(C)n1 | 1.011%
COc1c(CNCc2nnc3n2CCCCC3)c(C(C)C)nn1C.Cl | 3.985%
COCCN(Cc1nccs1)C(=O)c1c(C)cc(C)[nH]c1=O | -6.144%
COc1ccc(C[C@H]2CN(C3CCOCC3)CC[C@@H]2OCC2CC2)cc1.O=C(O)C(F)(F)F | -34.49%
N#CC1(NC(=O)c2nccc3ccccc23)CCC2(CC1)OCCO2 | 0.4939%
O=C(C[C@@H]1COC[C@H]2CN(C(=O)c3ccccn3)C[C@@H]12)N1CCCC1.O=C(O)C(F)(F)F | 106.7%

SMILES | Percent Effect
CS(=O)(=O)NCC1CCCCN1C(=O)c1csc(-c2ccsc2)n1 (stereo not drawn) | 11.05%
NC(=O)C1(c2cnccn2)CCCN1Cc1ccc(Cl)c(F)c1 (stereo not drawn) | 137%
CC(C)(C)c1cc(NC(=O)CN2CCCCC2Cn2cncn2)on1 (stereo not drawn) | -6.385%
Cc1cc(Nc2ncccn2)nc(C2CCCN(CCO)C2)n1 (stereo not drawn) | 168.6%
CCC1CN(C(=O)c2ncccc2O)CCC(=O)N1Cc1ccccc1 (stereo not drawn) | -8.07%
CCc1cc(N2CCC(NCCc3nc(C)c(C)s3)CC2)nc(C)n1 | 99.23%
CC(C)CNC(=O)CN1C=Nc2ccccc2S1(=O)=O | -1.925%
CCCN1CC2(CCN(c3cc(C4CC4)ncn3)CC2)CC1C(=O)O (stereo not drawn) | -4.033%
CC(C)NC(=O)[C@@H]1CC[C@@H]2[C@@H](CCN2Cc2cn(C)c3ccccc23)O1.O=C(O)C(F)(F)F | -4.98%
CN(CCCc1n[nH]c(N)c1C#N)C(=O)NC1CC1 | 0.449%
Cc1cccc(CNc2n[nH]c(C)n2)c1 | 94.75%
CN(C)C(=O)CC1CCOc2ccccc21 (stereo not drawn) | -4.71%
Cc1nnc(CN(Cc2ccc3c(c2)OCO3)C2CCCCC2)o1 | 129.8%
Cc1nnc(NC(=O)NCc2cc(F)cc(F)c2)s1 | 4.254%
Cc1c(C(C)NCc2cnn(C)c2)cnn1-c1ccccc1 (stereo not drawn) | 2.501%
COc1cc(-c2cc(=O)[nH]cn2)cc(OC)c1OC | 108.3%
O=C(N1CCC(Oc2ccncc2)C1)C1(c2ccc(F)cc2)CC1 (stereo not drawn) | -3.796%
O=C(c1cnn2cc(CCO)cnc12)N1CCOC(C(F)(F)F)C1 (stereo not drawn) | -0.009577%
O=C1CC[C@@H]2[C@@H](CCN2C(=O)C2CCOCC2)N1CC1CC1 | -4.769%
CC1(C)[C@H](Cc2cc(CN3CCCCC3)on2)C[C@@H]1NC(=O)C1CC1 | 0.3573%
O=c1c2cnc(N3CCCCC3)nc2ccn1-c1ccccc1 | 8.71%
CNCc1n[nH]c(=O)n1CC1CCCCC1 | 9.971%
CN1CCN(Cc2ccncc2)C(=O)C12CCN(c1nccs1)CC2.O=C(O)C(F)(F)F.O=C(O)C(F)(F)F | -19.3%
CN(C)C(=O)Cc1ccccc1NCc1cc(C#N)ccc1F | 6.834%
COC(=O)[C@H]1C[C@@H](O)CCN1S(=O)(=O)c1ccc(F)cc1F | -1.254%
